Only some compounds are listed: those with a hit (about 15% of all), similar ones and a draw of the others.
ELG1 DNA repair = ELG1-dependent DNA repair inhibition; HEK293T ELG1-luciferase reporter, luminescence, 16 h; DNA damage induced by 5-fluorouridine; Potency, µM (highest dose often 46.1 µM), for the others: top-dose activity change, negative = inhibition, hits mostly inhibitors; 2.3% of 330,000 active; AID 504467; also: nearly all actives have a fitted effect of over 55% in size
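Step one: seed 2,000 cells per well. Step two: pin-transfer compound or DMSO alongside 5-fluorouridine. Step three: incubate 16 hr, 37 °C, 5% CO2. Step four: add ONE-Glo, wait 30 min, read luminescence.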
Gal4-VP16 FLuc = Gal4-VP16 reporter inhibition counter-screen; Potency, µM (doses to about 53.6 µM), inactives show at the highest dose activity, negative = inhibition, usual class: inhibitors; 3.5% of 310,000 active; AID 2546; Drosophila S2 Gal4-VP16 UAS-luciferase, luminescence, 20 h;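 also: Gal4-VP16 expression switched on by copper sulfate through the metallothionein promoter; nearly all actives have a fitted effect of over 50% in size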
TDP1 cell CPT = DT40-hTDP1 cell growth loss with CPT | 12% of 420,000 active | Potency, µM (series often up to 46.2 µM), inactives show top-dose activity change, negative = growth inhibition, hits mostly inhibitors | chicken DT40 Tdp1-/-;hTDP1 cells + 20 nM CPT, ATP luminescence, 48 h; also: nearly all actives have a fitted effect of over 55% in size
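Cell growth measured by CellTiter-Glo luminescence after a minimum 48 h, 37 C compound exposure with 20 nM CPT in Tdp1-knockout DT40 cells stably expressing hTDP1, seeded 400/well; qHTS titration format.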
DT40 TDP1 no CPT = qHTS for Inhibitors of human tyrosyl-DNA phosphodiesterase 1 (TDP1): qHTS in cells in absence of CPT | AID 686978, 2013 | DT40 Tdp1-/- hTDP1 cells, no CPT, ATP luminescence, 48 h | Potency, µM (titrated, usually from 46.2 µM), inactives show at the top dose activity change, negative = growth inhibition, hits mostly inhibitors | 15% of 420,000 active; also: nearly all actives have a fitted effect of over 55% in size
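Readout: luminescence from CellTiter-Glo after 30 min in the dark at RT. Cells: DT40 Tdp1-/- with stable hTDP1, 400/well. Exposure: compounds alone, ≥48 hr, 37 °C.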
RORg inh = inhibitors of mouse ROR gamma transcriptional activity | 5.4% of 310,000 active | Drosophila S2 Gal4-RORgamma UAS-luciferase reporter, 20 h | P51450 | Potency, µM (top dose mostly 53.6 µM), for the others: at the highest dose activity change, negative = inhibition, usual class: inhibitors | AID 2551; also: nearly all actives have a fitted effect of over 60% in size
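Stable Schneider cell line, Gal4 DNA-binding domain fused to ROR gamma, UAS-luciferase. Cmpd 1 hr RT → CuSO4 700 uM final → 20 hr RT → luciferase reagent 10 min → luminescence.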
ALOX12 inh = inhibitors of human 12S-lipoxygenase ALOX12; P18054; Potency, µM (highest dose often 108 µM), for the others: at the highest dose activity change, negative = inhibition, hits mostly inhibitors; purified 12hLO, xylenol orange hydroperoxide absorbance; 1.1% of 580,000 active; AID 1671190
Target sequence (P18054 whole entry, looked up): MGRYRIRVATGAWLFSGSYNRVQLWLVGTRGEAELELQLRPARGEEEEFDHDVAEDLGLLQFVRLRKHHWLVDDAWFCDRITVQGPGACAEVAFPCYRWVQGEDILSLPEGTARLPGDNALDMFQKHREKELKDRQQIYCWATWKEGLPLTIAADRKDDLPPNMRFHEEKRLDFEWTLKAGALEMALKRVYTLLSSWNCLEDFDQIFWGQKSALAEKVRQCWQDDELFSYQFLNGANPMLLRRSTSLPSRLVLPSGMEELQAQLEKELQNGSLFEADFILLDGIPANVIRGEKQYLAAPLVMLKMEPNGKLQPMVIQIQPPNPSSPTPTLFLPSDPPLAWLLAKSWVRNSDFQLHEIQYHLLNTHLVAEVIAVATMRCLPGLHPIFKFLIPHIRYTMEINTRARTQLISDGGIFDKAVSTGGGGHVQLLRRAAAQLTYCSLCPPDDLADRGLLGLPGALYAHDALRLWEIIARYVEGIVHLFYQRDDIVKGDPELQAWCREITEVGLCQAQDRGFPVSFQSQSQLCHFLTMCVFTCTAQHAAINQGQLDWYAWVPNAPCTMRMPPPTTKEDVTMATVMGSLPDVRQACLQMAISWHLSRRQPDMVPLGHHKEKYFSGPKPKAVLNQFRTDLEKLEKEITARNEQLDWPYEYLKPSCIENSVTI
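Hydroperoxide product was detected by ferrous iron/xylenol orange as the 573 to 405 nm absorbance ratio. Arachidonic acid at 40 uM (final) was turned over for 30 min at room temperature by 150 nM human 12hLO, pH 7.0 Hepes buffer, after 15 min compound preincubation.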
* hit, by the source's call; [ ] = dose if it differs, or a comment. Calls follow the shape of the dose curve; as a rule, active = well fitted curve in the direction sought with a large enough effect; inconclusive = small, poorly fitted or top-dose-only effect, or another doubt; inactive = no such curve, though single readings can be large; an effect the other way counts as inactive or inconclusive. % is scaled to controls: 0 for no effect and ±100 for the full control effect; potency is read from the fitted curve at half-maximal effect.

`O=C(CSc1nnnn1-c1ccc2c(c1)OCO2)NCc1ccccc1` gave ELG1 DNA repair -27.8%, Gal4-VP16 FLuc 0.6%, TDP1 cell CPT 14.6µM*, DT40 TDP1 no CPT 14.6µM*, RORg inh 10.1% and ALOX12 inh -2.4%.
Screening CCc1nnc(NC(=O)CCC(=O)N2CCN(Cc3ccc(C)cc3C)CC2)s1 returned ELG1 DNA repair -2.3%, Gal4-VP16 FLuc -23.8%, TDP1 cell CPT inconclusive, DT40 TDP1 no CPT 18.4µM*, RORg inh 36.9% and ALOX12 inh -2.0%.
`O=C(CSC1=NCCN1)C1COc2ccccc2O1` (configuration not stated) gave ELG1 DNA repair 10.4%, Gal4-VP16 FLuc -1.2%, TDP1 cell CPT 18.4µM*, DT40 TDP1 no CPT inconclusive, RORg inh -14.9% and ALOX12 inh 0.0%.
COc1cc(C2NC(=S)NC3=C2CCc2ccccc23)cc(OC)c1OC (configuration not stated) was read as ELG1 DNA repair 1.8%, Gal4-VP16 FLuc 10µM*, TDP1 cell CPT -12.3%, DT40 TDP1 no CPT inconclusive, RORg inh 5.62µM* and ALOX12 inh inconclusive.
Screening C=CCn1c(SCc2coc(-c3ccc(C)cc3)n2)nnc1C1CCS(=O)(=O)C1 (configuration not stated) returned ALOX12 inh -4.8%.
For CSc1ccc(-c2nc3cnccn3c2Nc2ccc3c(c2)OCO3)cc1 the results were ELG1 DNA repair 14.3%, Gal4-VP16 FLuc 10.9%, TDP1 cell CPT inconclusive, DT40 TDP1 no CPT inconclusive and RORg inh 3.7%.
Screening O=C(CCc1ccccc1)NNC(=O)CCc1ccccc1 returned ELG1 DNA repair 2.7%, Gal4-VP16 FLuc -11.6%, TDP1 cell CPT -1.2%, DT40 TDP1 no CPT -5.1%, RORg inh -6.5% and ALOX12 inh inconclusive.
For N=c1n(CCO)c2ccccc2n1CCOc1ccc(Cl)cc1Cl the results were ELG1 DNA repair 1.9%, Gal4-VP16 FLuc 0.9%, TDP1 cell CPT 6.51µM*, DT40 TDP1 no CPT 5.8µM*, RORg inh 15.3% and ALOX12 inh inconclusive.
`Cc1cc(OCCN2CCN(S(=O)(=O)c3ccccc3F)CC2)ccc1C(C)C` gave ELG1 DNA repair 6.0%, TDP1 cell CPT 20.6µM*, DT40 TDP1 no CPT 16.4µM* and ALOX12 inh 0.6%.
`COc1ccc(C2CCCN2Cc2cc(=O)oc3c(C)c(C)ccc23)cc1` (configuration not stated) gave ALOX12 inh -17.4%.
CC(C)CCN(C(=O)Cc1ccc(Cl)c(Cl)c1)c1c(N)n(Cc2ccccc2)c(=O)[nH]c1=O was read as ELG1 DNA repair -2.9%, Gal4-VP16 FLuc 2.0%, TDP1 cell CPT inconclusive, DT40 TDP1 no CPT 25.9µM*, RORg inh -23.5% and ALOX12 inh -9.0%.
For COc1ccc(NS(=O)(=O)c2cccc3cccnc23)cc1Cl the results were ELG1 DNA repair -7.2%, Gal4-VP16 FLuc -8.9%, TDP1 cell CPT inconclusive, DT40 TDP1 no CPT 20.6µM*, RORg inh inconclusive and ALOX12 inh 0.0%.
`CCOc1ccc2nc(N(CCCN(C)C)C(=O)c3ccc(S(=O)(=O)N4CCCC4)cc3)sc2c1` gave ELG1 DNA repair 1.3%, Gal4-VP16 FLuc -7.1%, TDP1 cell CPT inconclusive, DT40 TDP1 no CPT -28.5%, RORg inh -0.7% and ALOX12 inh inconclusive.
O=C(NCCc1ccccn1)c1cccc(Cl)c1 was read as ALOX12 inh 12.9%.
`CCCn1c(=S)[nH]c2cc(C(=O)N3CCN(C(=O)OCC)CC3)ccc2c1=O` gave ELG1 DNA repair 11.5%, Gal4-VP16 FLuc 0.5%, TDP1 cell CPT -23.9%, DT40 TDP1 no CPT -4.5%, RORg inh -43.9% and ALOX12 inh -0.1%.
For CC1=C(C(=O)N2CCOCC2)CC(CC(=O)NCc2cccs2)C(=O)N1Cc1ccc(C(C)(C)C)cc1 (configuration not stated) the results were TDP1 cell CPT 14.6µM*, DT40 TDP1 no CPT inconclusive and ALOX12 inh -14.7%.
Screening O=C(O)CCC(=O)N1CCN(c2nc(-c3ccccc3)c3ccccc3n2)CC1 returned ELG1 DNA repair 2.7%, Gal4-VP16 FLuc 0.5%, TDP1 cell CPT -16.5%, DT40 TDP1 no CPT -17.4%, RORg inh 37.0% and ALOX12 inh 87.4%.
`CCOC(=O)c1sc(NC(=O)Nc2ccc(Cl)cc2)nc1C` gave ELG1 DNA repair inconclusive, Gal4-VP16 FLuc -4.4%, TDP1 cell CPT inconclusive, DT40 TDP1 no CPT 23.1µM*, RORg inh 33.1% and ALOX12 inh 0.7%.
For CC1CCCCN1CCNC(=O)c1ccc2c(=O)n(Cc3ccc(Cl)cc3)c(=S)[nH]c2c1 (configuration not stated) the results were ELG1 DNA repair inconclusive, Gal4-VP16 FLuc inconclusive, TDP1 cell CPT inconclusive, DT40 TDP1 no CPT inconclusive, RORg inh 11.2µM* and ALOX12 inh inconclusive.
`COc1ccc(-c2cc(C(=O)O)c3ccc(C)c(C)c3n2)cc1OC` gave ALOX12 inh -26.9%.
Screening COc1ccc(CN(C(=O)CSc2nnc(-c3ccccc3F)o2)c2ccc(F)cc2)cc1 returned ELG1 DNA repair inconclusive, TDP1 cell CPT 18.4µM*, DT40 TDP1 no CPT 12.6µM* and RORg inh 6.7%[0.365 µM].
`OC(CSc1ccccc1)CN1CCN(c2cccc(Cl)c2)CC1` (configuration not stated) gave TDP1 cell CPT inconclusive, DT40 TDP1 no CPT 20.6µM* and ALOX12 inh inconclusive.
For COc1cc(-c2nnc(SCC(=O)N(C)C3CCCCC3)o2)cc(OC)c1OC the results were TDP1 cell CPT 11.6µM*, DT40 TDP1 no CPT 5.8µM* and ALOX12 inh -4.9%.
For CC(C)c1ccc(NC(=O)NCC(O)c2ccc(F)c(F)c2)cc1 (configuration not stated) the results were ALOX12 inh 11.5%.
`O=C1c2ccccc2C(Nc2ccc(F)c(Cl)c2)N1c1ccccn1` (configuration not stated) gave ELG1 DNA repair 2.3%, Gal4-VP16 FLuc 19.8%, TDP1 cell CPT 16.4µM*, DT40 TDP1 no CPT inconclusive, RORg inh 18.3% and ALOX12 inh 19.5%.
For CCOc1cc(C(c2c(C)[nH][nH]c2=O)c2c(C)[nH][nH]c2=O)ccc1OCc1ccc(F)cc1 the results were ALOX12 inh -16.8%.
`NS(=O)(=O)c1ccc(-c2ccc(/C=N/Nc3ccc(C(=O)O)cc3)o2)cc1` gave ELG1 DNA repair inconclusive, Gal4-VP16 FLuc -1.9%, TDP1 cell CPT -17.2%, DT40 TDP1 no CPT -1.0%, RORg inh 10µM* and ALOX12 inh 22.7%.
Screening CCN1/C(=C2\SC(=S)N(Cc3ccccc3)C2=O)Sc2ccccc21 returned ELG1 DNA repair -2.7%, Gal4-VP16 FLuc -2.1%, TDP1 cell CPT -23.4%, DT40 TDP1 no CPT inconclusive, RORg inh 1.2% and ALOX12 inh -20.9%.

Screening data from PubChem BioAssay.
